# T cruzi growth-1 – blocks T. cruzi growth in NIH3T3 culture. T. cruzi beta-gal in NIH3T3, GalScreen luminescence, 90 h. AID 624255. inhibition, % at 8.34 µM. 77,000 compounds, 5.9% hits;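 active = mean inhibition above about 93%, with at least 55% of replicates each passing it, limit read from the data, passing the limit was not always enough; inconclusive = only one of those two conditions holds; inactive = neither condition holds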
# C diff HTS – inhibitors of Clostridium difficile growth; growth activity, negative = inhibition, % at 16 µg/mL (by protocol); AID 1259249; Clostridium difficile clinical isolate growth, OD600, 24 h; hits give low values; 86,000 compounds, 0.25% hits;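 active = mean growth activity at or below -80% and every replicate also at or below -80%; inconclusive = mean at or below -80% but some replicate above -80%; inactive = mean growth activity above -80%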;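 note: 0% = DMSO wells and -100% = levofloxacin 16 µg/mL wells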
# Pf Dd2 growth – inhibitors of Plasmodium falciparum Dd2 growth; P. falciparum Dd2 growth, SYBR Green, 72 h; hits give low values; activity change, % at 10 µM; 94,000 compounds, 2.3% hits; in the data active = activity change below about -80%; inconclusive = no clear call, values can overlap the other calls
# T cruzi growth-2 – inhibitors of T. cruzi proliferation; shares compounds with T cruzi growth-1; inhibition, % at 8.35 µM; AID 651739; T. cruzi beta-gal in NIH3T3, GalScreen luminescence, 90 h; 5,600 compounds, 72% hits;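 active = mean replicate inhibition above about 95% and at least 55% of replicates individually reaching it, limit read from the data; inconclusive = only one of the two criteria is met; inactive = neither criterion is met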
# T cruzi growth-3 – inhibitors of T. cruzi proliferation | inhibition, % at 2.09 µM | 5,600 compounds, 21% hits | shares compounds with T cruzi growth-1 | T. cruzi beta-gal in NIH3T3, GalScreen luminescence, 90 h;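 active = mean inhibition above about 95%, with at least 55% of replicates also reaching it, limit read from the data; inconclusive = meets just one of the two conditions; inactive = meets neither condition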;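 note: plate controls were neutral control median for no effect and positive control median for full effect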
# 3T3 cytotox – kills mouse NIH/3T3 fibroblasts; shares compounds with T cruzi growth-1; NIH/3T3 viability, CellTiter-Glo ATP luminescence, 90 h; cytotoxicity (signal decrease), % at 8.35 µM; 5,600 compounds, 14% hits;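 active = mean signal decrease across replicates above about 35% based on untreated-well scatter, with enough replicates individually passing, limit read from the data; inconclusive = no rule stated though some were filed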;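 note: 0% = median of neutral control wells and 100% = median of positive control wells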
# NIH3T3 tox 2 – kills mouse NIH/3T3 fibroblasts. NIH/3T3 viability, CellTiter-Glo ATP luminescence, 90 h. shares compounds with T cruzi growth-1. inhibition, % at 24.9 µM. 5,600 compounds, 56% hits. AID 651744;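 active = mean loss of cell viability signal at or above a set limit, and enough replicates individually reaching it; inconclusive = meets only the mean limit or only the replicate share; inactive = meets neither condition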;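 note: 0% = median of neutral control wells and 100% = median of positive control wells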
# * marks the source's active call; other numbers are inactive results; ? = inconclusive; / = no result shown; ! = not confirmed by another sample. Compounds with a hit are over-represented: about 6.8% of the library has one in this group of screens.
SMILES,T cruzi growth-1,C diff HTS,Pf Dd2 growth,T cruzi growth-2,T cruzi growth-3,3T3 cytotox,NIH3T3 tox 2
CC(C)NC(=O)N(C)C[C@H]1Oc2ccc(NC(=O)Cc3cn(C)c4ccccc34)cc2C(=O)N([C@H](C)CO)C[C@H]1C,53,-1,7,/,/,/,/
C[C@@H]1CCCCO[C@@H](CN(C)C(=O)CCCN(C)C)[C@@H](C)CN([C@H](C)CO)C(=O)c2cc(N(C)C)ccc2O1,108*!,-1,14,55,1,8,9
C[C@@H]1CCCCO[C@@H](CN(C)Cc2ccc(Cl)c(Cl)c2)[C@H](C)CN([C@@H](C)CO)C(=O)c2cc(NC(=O)Nc3ccccc3)ccc2O1,70,3,-72,/,/,/,/
C[C@@H]1CN([C@@H](C)CO)C(=O)Cc2cc(NC(=O)Cc3ccccc3)ccc2O[C@H]1CN(C)Cc1ccc(C(F)(F)F)cc1,94,13,-29,/,/,/,/
CO[C@H]1CN(C)C(=O)c2ccc(NC(=O)c3nc4ccccc4s3)cc2OC[C@@H](C)N(Cc2ccncc2)C[C@@H]1C,/,/,-27,/,/,/,/
COc1ccc(CN(C)C[C@H]2OCCCC[C@@H](C)Oc3ccc(NC(=O)Nc4ccc(OC)cc4)cc3C(=O)N([C@@H](C)CO)C[C@@H]2C)cc1,81,/,-65,/,/,/,/
CC(C)NC(=O)Nc1cccc2c1O[C@@H](CN(C)C(=O)NC(C)C)[C@@H](C)CN([C@H](C)CO)C2=O,44,-3,7,/,/,/,/
C[C@H](O)C#Cc1ccc2c(c1)O[C@@H](CN(C)Cc1cccnc1)[C@@H](C)CN([C@H](C)CO)S2(=O)=O,44,-7,13,/,/,/,/
Cc1ccc(S(=O)(=O)Nc2ccc3c(c2)C(=O)N([C@@H](C)CO)C[C@@H](C)[C@H](CN(C)S(=O)(=O)c2cccs2)OCCCC[C@H](C)O3)cc1,/,-8,/,/,/,/,/
CCCNC(=O)C[C@H]1CC[C@H]2[C@@H](COC[C@H](O)CN2C(=O)Nc2ccccc2OC)O1,117*,/,-22,97*,0,-8,-10
N#C[C@H]1[C@@H](c2ccc(C#Cc3ccccc3F)cc2)[C@@H](CO)N1C(=O)C1CC1,103*,7,-65,104*,104*,5,30*
CC(C)NC(=O)N(C)C[C@@H]1OCCCC[C@@H](C)Oc2ccc(NS(=O)(=O)c3cn(C)cn3)cc2C(=O)N([C@H](C)CO)C[C@H]1C,23,0,15,/,/,/,/
CC(=O)N1[C@@H](CO)[C@@H]2c3ccccc3N(C(=O)Nc3cc(F)ccc3F)C[C@@H]21,13,-2,8,/,/,/,/
COc1ccc(S(=O)(=O)Nc2ccc3c(c2)CC(=O)N([C@H](C)CO)C[C@H](C)[C@@H](CN(C)S(=O)(=O)c2ccc(OC)cc2)O3)cc1,9,8,-49,/,/,/,/
Cc1ccc(S(=O)(=O)N2C[C@H](O)COC[C@@H]3O[C@@H](CC(=O)NCc4ccc(Cl)c(Cl)c4)CC[C@H]32)cc1,81,/,-2,/,/,/,/
CCC(=O)N1CCCCN2[C@H](CO)[C@@H](c3ccc(/C=C/c4ccccc4)cc3)[C@@H]2C1,63,9,8,/,/,/,/
CCNC(=O)C[C@@H]1CC[C@H]2[C@@H](COC[C@H](O)CN2C(=O)Nc2ccc3c(c2)OCO3)O1,40,/,-2,/,/,/,/
CCC(=O)NC[C@H]1[C@H](c2ccc(C3=CCCC3)cc2)[C@H](CO)N1C(C)=O,23,5,0,/,/,/,/
O=C(C[C@H]1C[C@H]2c3cc(NC(=O)NC4CCCC4)ccc3O[C@H]2[C@@H](CO)O1)NCCN1CCCCC1,27,0,14,/,/,/,/
C[C@@H]1CN([C@@H](C)CO)C(=O)c2cc(NC(=O)Nc3ccc(C(F)(F)F)cc3)ccc2O[C@@H](C)CCCCO[C@H]1CN(C)Cc1ccc(C(F)(F)F)cc1,?,3,-68,-41,-40,6,-11
C[C@H]1CN([C@@H](C)CO)C(=O)c2cc(C#Cc3ccccc3F)cnc2O[C@H]1CN(C)S(=O)(=O)c1ccccc1F,97*!,-2,-39,107*,77,60*,40*
C[C@H]1CN([C@@H](C)CO)S(=O)(=O)c2ccc(/C=C/c3ccccc3)cc2O[C@@H]1CN(C)C(=O)Nc1ccc(F)cc1,127*,9,-43,101*,93,1,60*
O=C(C[C@@H]1CC[C@H]2[C@@H](COC[C@H](O)CN2C(=O)c2cnccn2)O1)NCc1ccc(Oc2ccccc2)cc1,/,-10,16,/,/,/,/
C[C@@H]1CN([C@H](C)CO)C(=O)Cc2cc(NC(=O)Cn3cnnn3)ccc2O[C@@H]1CN(C)Cc1ccncc1,31,-2,10,/,/,/,/
C[C@@H]1CN([C@H](C)CO)S(=O)(=O)c2ccc(C#CC3CCCC3)cc2O[C@H]1CN(C)C(=O)Cc1ccccc1,113*,-11,?,106*,68,3,105*
